# Measured values as given in PubChem BioAssay (NCI).
# This is part of a sample that, as a whole, favours compounds with a hit. Of some 79,000 tested, about 15% had one in any assay. Unmarked numbers belong to inactive results. The source made the active and inactive calls. Rule as the data show it: active = growth inhibition above about 70%; inactive = the rest.
# Assays:
# [1] = NCI Yeast Anticancer Drug Screen. Data for the rad52 strain (AID 147);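 also: 0% = growth of vehicle-treated control cultures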; details: S. cerevisiae rad52 mutant growth inhibition, active compounds read high
# How it was run: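 Growth of repair-deficient yeast cells was compared between compound-treated and vehicle-treated cultures to give percent inhibition.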
# [2] = NCI Yeast Anticancer Drug Screen. Data for the wt1 strain (AID 149);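 also: 0% = growth of vehicle-treated wt1 cultures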; details: S. cerevisiae wt1 strain (SPY 50644) growth inhibition, active compounds read high
# How it was run: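 Vehicle-normalised growth inhibition; strain wt1; compound exposure.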
# [3] = NCI Yeast Anticancer Drug Screen. Data for the rad50EPP+ strain (AID 151);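 also: 0% = growth of vehicle-treated control cultures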; details: S. cerevisiae rad50 mutant strain, active compounds read high
# How it was run: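 Measured: growth inhibition of rad50EPP+ yeast. Reference: vehicle-treated controls. Screen uses strains with defined genetic alterations in DNA damage repair or cell cycle control.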
# [4] = NCI Yeast Anticancer Drug Screen. Data for the mgt1 strain (AID 153); details: S. cerevisiae mgt1 mutant growth inhibition, active compounds read high
# How it was run: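 Compounds were applied to mgt1 mutant yeast, and growth was then compared against vehicle-treated control cultures to give percent inhibition.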
# [5] = NCI Yeast Anticancer Drug Screen. Data for the rad50 strain (AID 155);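 also: 0% = growth of vehicle-only cultures of the same strain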; details: S. cerevisiae rad50 strain growth inhibition, active compounds read high
# How it was run: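 A DNA repair-deficient yeast mutant serves as the test organism; compound-induced growth inhibition is calculated against vehicle-treated cells.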
# [6] = NCI Yeast Anticancer Drug Screen. Data for the mec2-1 strain (AID 157); details: S. cerevisiae mec2-1 strain, active compounds read high
# How it was run: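 Compounds were applied to mec2-1 yeast cells. Their growth was then compared with that of vehicle-treated cultures to give growth inhibition.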
# [7] = NCI Yeast Anticancer Drug Screen. Data for the rad14 strain (AID 159);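 also: 0% = growth of vehicle-treated control cultures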; details: S. cerevisiae rad14 strain growth inhibition, active compounds read high
# How it was run: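 Vehicle-treated cultures served as the baseline for growth inhibition of a DNA repair-mutant yeast strain exposed to each compound.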
# [8] = NCI Yeast Anticancer Drug Screen. Data for the sgs1 mgt1 strain (AID 161);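 also: 0% = growth of cultures given vehicle only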; details: S. cerevisiae sgs1 mgt1 strain, active compounds read high
# How it was run: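 Growth of a repair-deficient yeast mutant was monitored after compound treatment and expressed as inhibition relative to vehicle-treated cultures.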
# [9] = NCI Yeast Anticancer Drug Screen. Data for the CLN2oe strain (AID 163);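 also: 0% = growth of vehicle-only control cultures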; details: S. cerevisiae CLN2oe strain, active compounds read high
# How it was run: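 Cells of an engineered yeast line with disturbed cell-cycle regulation are treated with compound. Inhibition of growth is then calculated relative to the vehicle-treated reference.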
# [10] = NCI Yeast Anticancer Drug Screen. Data for the cln2 rad14 strain (AID 165);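 also: 0% = growth equal to vehicle treated cultures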; details: S. cerevisiae cln2 rad14 strain, active compounds read high
# How it was run: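 Strain: cln2 rad14 yeast, altered in cell cycle control and DNA damage repair. Read-out: growth inhibition vs vehicle.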
# [11] = NCI Yeast Anticancer Drug Screen. Data for the bub3 strain (AID 167); details: S. cerevisiae bub3 mutant strain, active compounds read high
# How it was run: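 Inhibition values come from growth of compound-treated mutant yeast normalised to vehicle-treated controls.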
# [12] = NCI Yeast Anticancer Drug Screen. Data for the wt2 strain (AID 169);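 also: 0% = growth of vehicle-treated yeast cultures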; details: S. cerevisiae wt2 strain growth inhibition, active compounds read high
# How it was run: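 Growth of compound-treated yeast is measured and expressed as inhibition relative to vehicle-only controls.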
# [13] = NCI Yeast Anticancer Drug Screen. Data for the mlh1 strain (AID 171);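 also: 0% = growth of vehicle-treated control cultures of the same strain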; details: S. cerevisiae mlh1 strain growth inhibition, active compounds read high
# How it was run: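 Test agents were incubated with yeast bearing a defined DNA damage repair or cell cycle control alteration; values are growth inhibition normalised to vehicle-treated cultures.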
# [14] = NCI Yeast Anticancer Drug Screen. Data for the sgs1 strain (AID 173);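 also: 0% = growth of vehicle-only control cultures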; details: S. cerevisiae sgs1 mutant, active compounds read high
# How it was run: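 Strain with an altered DNA repair or cell cycle pathway exposed to compound. Growth then measured. Value = inhibition versus vehicle control.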
# [15] = NCI Yeast Anticancer Drug Screen. Data for the mlh1 rad18 strain (AID 175); details: S. cerevisiae mlh1 rad18 strain growth inhibition, active compounds read high
# How it was run: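 A repair-deficient yeast strain is exposed to test compound, and growth is scored relative to vehicle-treated controls.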
# [16] = NCI Yeast Anticancer Drug Screen. Data for the rad18 strain (AID 177); details: S. cerevisiae rad18 mutant growth inhibition, active compounds read high
# How it was run: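 DNA-repair-defective yeast; compound treatment; growth inhibition scored against vehicle.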
# [17] = at 5.0 µM (retest, dose inferred, filed as 0.5)
# [18] = at 50.0 µM (retest, dose inferred, filed as 5.0)
compound,measurement,setting,value
CCCCCCCCCCCCCCCCCCN(C)C(COC)COP(=O)([O-])OCC[N+](C)(C)C (stereo unspecified),growth inhibition,[1]; at 1.2 µM,-58%
same,growth inhibition,[1]; at 3.7 µM,-67%
same,growth inhibition,[1]; at 11.0 µM,95% (active)
same,growth inhibition,[1]; at 33.0 µM,97% (active)
same,growth inhibition,[1]; at 100.0 µM,97% (active)
same,growth inhibition,[2]; at 1.2 µM,-34%
same,growth inhibition,[2]; at 3.7 µM,-56%
same,growth inhibition,[2]; at 11.0 µM,98% (active)
same,growth inhibition,[2]; at 33.0 µM,99% (active)
same,growth inhibition,[2]; at 100.0 µM,98% (active)
same,growth inhibition,[3]; at 1.2 µM,-33%
same,growth inhibition,[3]; at 3.7 µM,63%
same,growth inhibition,[3]; at 11.0 µM,97% (active)
same,growth inhibition,[3]; at 33.0 µM,98% (active)
same,growth inhibition,[3]; at 100.0 µM,98% (active)
same,growth inhibition,[4]; at 1.2 µM,14%
same,growth inhibition,[4]; at 3.7 µM,8%
same,growth inhibition,[4]; at 11.0 µM,98% (active)
same,growth inhibition,[4]; at 33.0 µM,99% (active)
same,growth inhibition,[4]; at 100.0 µM,98% (active)
same,growth inhibition,[5]; at 1.2 µM,-24%
same,growth inhibition,[5]; at 3.7 µM,-11%
same,growth inhibition,[5]; [17],1%
same,growth inhibition,[5]; at 11.0 µM,97% (active)
same,growth inhibition,[5]; at 33.0 µM,98% (active)
same,growth inhibition,[5]; [18],98% (active)
same,growth inhibition,[5]; at 50.0 µM,73.6% (active)
same,growth inhibition,[5]; at 100.0 µM,98% (active)
same,growth inhibition,[6]; at 1.2 µM,-48%
same,growth inhibition,[6]; at 3.7 µM,-46%
same,growth inhibition,[6]; [17],12%
same,growth inhibition,[6]; at 11.0 µM,97% (active)
same,growth inhibition,[6]; at 33.0 µM,98% (active)
same,growth inhibition,[6]; [18],99% (active)
same,growth inhibition,[6]; at 50.0 µM,23.9%
same,growth inhibition,[6]; at 100.0 µM,98% (active)
same,growth inhibition,[7]; at 1.2 µM,-69%
same,growth inhibition,[7]; at 3.7 µM,-78%
same,growth inhibition,[7]; at 11.0 µM,96% (active)
same,growth inhibition,[7]; at 33.0 µM,98% (active)
same,growth inhibition,[7]; at 100.0 µM,97% (active)
same,growth inhibition,[8]; [17],3%
same,growth inhibition,[8]; [18],2%
same,growth inhibition,[8]; at 50.0 µM,85.8% (active)
same,growth inhibition,[9]; at 1.2 µM,-39%
same,growth inhibition,[9]; at 3.7 µM,-44%
same,growth inhibition,[9]; at 11.0 µM,97% (active)
same,growth inhibition,[9]; at 33.0 µM,98% (active)
same,growth inhibition,[9]; at 100.0 µM,98% (active)
same,growth inhibition,[10]; [17],13%
same,growth inhibition,[10]; [18],-70%
same,growth inhibition,[10]; at 50.0 µM,8.85%
same,growth inhibition,[11]; at 1.2 µM,-23%
same,growth inhibition,[11]; at 3.7 µM,-40%
same,growth inhibition,[11]; [17],14%
same,growth inhibition,[11]; at 11.0 µM,98% (active)
same,growth inhibition,[11]; at 33.0 µM,98% (active)
same,growth inhibition,[11]; [18],10%
same,growth inhibition,[11]; at 50.0 µM,85.2% (active)
same,growth inhibition,[11]; at 100.0 µM,98% (active)
same,growth inhibition,[12]; at 1.2 µM,-41%
same,growth inhibition,[12]; at 3.7 µM,-55%
same,growth inhibition,[12]; at 11.0 µM,97% (active)
same,growth inhibition,[12]; at 33.0 µM,98% (active)
same,growth inhibition,[12]; at 100.0 µM,98% (active)
same,growth inhibition,[13]; at 1.2 µM,-34%
same,growth inhibition,[13]; at 3.7 µM,-54%
same,growth inhibition,[13]; at 11.0 µM,97% (active)
same,growth inhibition,[13]; at 33.0 µM,98% (active)
same,growth inhibition,[13]; at 100.0 µM,98% (active)
same,growth inhibition,[14]; at 1.2 µM,-64%
same,growth inhibition,[14]; at 3.7 µM,-64%
same,growth inhibition,[14]; at 11.0 µM,97% (active)
same,growth inhibition,[14]; at 33.0 µM,98% (active)
same,growth inhibition,[14]; at 100.0 µM,98% (active)
same,growth inhibition,[15]; [17],16%
same,growth inhibition,[15]; [18],98% (active)
same,growth inhibition,[15]; at 50.0 µM,50%
same,growth inhibition,[16]; at 1.2 µM,-64%
same,growth inhibition,[16]; at 3.7 µM,-24%
same,growth inhibition,[16]; at 11.0 µM,97% (active)
same,growth inhibition,[16]; at 33.0 µM,98% (active)
same,growth inhibition,[16]; at 100.0 µM,98% (active)
O=[N+]([O-])c1ccc2nc(=S)[nH]n2c1,growth inhibition,[1]; at 1.2 µM,-3%
same,growth inhibition,[1]; at 3.7 µM,-2%
same,growth inhibition,[1]; at 11.0 µM,-2%
same,growth inhibition,[1]; at 33.0 µM,10%
same,growth inhibition,[1]; at 100.0 µM,65%
same,growth inhibition,[2]; at 1.2 µM,-3%
same,growth inhibition,[2]; at 3.7 µM,-2%
same,growth inhibition,[2]; at 11.0 µM,-7%
same,growth inhibition,[2]; at 33.0 µM,-8%
same,growth inhibition,[2]; at 100.0 µM,41%
same,growth inhibition,[3]; at 1.2 µM,0%
same,growth inhibition,[3]; at 3.7 µM,6%
same,growth inhibition,[3]; at 11.0 µM,20%
same,growth inhibition,[3]; at 33.0 µM,46%
same,growth inhibition,[3]; at 100.0 µM,87% (active)
same,growth inhibition,[4]; at 1.2 µM,0%
same,growth inhibition,[4]; at 3.7 µM,-4%
same,growth inhibition,[4]; at 11.0 µM,-4%
same,growth inhibition,[4]; at 33.0 µM,-8%
same,growth inhibition,[4]; at 100.0 µM,1%
same,growth inhibition,[5]; at 1.2 µM,-4%
same,growth inhibition,[5]; at 3.7 µM,-1%
same,growth inhibition,[5]; [17],-130%
same,growth inhibition,[5]; at 11.0 µM,13%
same,growth inhibition,[5]; at 33.0 µM,19%
same,growth inhibition,[5]; [18],94% (active)
same,growth inhibition,[5]; at 50.0 µM,58.6%
same,growth inhibition,[5]; at 100.0 µM,98% (active)
same,growth inhibition,[6]; at 1.2 µM,1%
same,growth inhibition,[6]; at 3.7 µM,-1%
same,growth inhibition,[6]; [17],-42%
same,growth inhibition,[6]; at 11.0 µM,-5%
same,growth inhibition,[6]; at 33.0 µM,0%
same,growth inhibition,[6]; [18],-7%
same,growth inhibition,[6]; at 50.0 µM,24.1%
same,growth inhibition,[6]; at 100.0 µM,34%
same,growth inhibition,[7]; at 1.2 µM,3%
same,growth inhibition,[7]; at 3.7 µM,-1%
same,growth inhibition,[7]; at 11.0 µM,6%
same,growth inhibition,[7]; at 33.0 µM,12%
same,growth inhibition,[7]; at 100.0 µM,59%
same,growth inhibition,[8]; [17],-58%
same,growth inhibition,[8]; [18],22%
same,growth inhibition,[8]; at 50.0 µM,23.9%
same,growth inhibition,[9]; at 1.2 µM,-2%
same,growth inhibition,[9]; at 3.7 µM,-2%
same,growth inhibition,[9]; at 11.0 µM,-4%
same,growth inhibition,[9]; at 33.0 µM,-5%
same,growth inhibition,[9]; at 100.0 µM,36%
same,growth inhibition,[10]; [17],-59%
same,growth inhibition,[10]; [18],2%
same,growth inhibition,[10]; at 50.0 µM,-7.5%
same,growth inhibition,[11]; at 1.2 µM,-9%
same,growth inhibition,[11]; at 3.7 µM,-8%
same,growth inhibition,[11]; [17],-71%
same,growth inhibition,[11]; at 11.0 µM,-5%
same,growth inhibition,[11]; at 33.0 µM,-5%
same,growth inhibition,[11]; [18],76% (active)
same,growth inhibition,[11]; at 50.0 µM,-6.7%
same,growth inhibition,[11]; at 100.0 µM,65%
same,growth inhibition,[12]; at 1.2 µM,-2%
same,growth inhibition,[12]; at 3.7 µM,-1%
same,growth inhibition,[12]; at 11.0 µM,-2%
same,growth inhibition,[12]; at 33.0 µM,-3%
same,growth inhibition,[12]; at 100.0 µM,12%
same,growth inhibition,[13]; at 1.2 µM,7%
same,growth inhibition,[13]; at 3.7 µM,-5%
same,growth inhibition,[13]; at 11.0 µM,-3%
same,growth inhibition,[13]; at 33.0 µM,-2%
same,growth inhibition,[13]; at 100.0 µM,26%
same,growth inhibition,[14]; at 1.2 µM,0%
same,growth inhibition,[14]; at 3.7 µM,-2%
same,growth inhibition,[14]; at 11.0 µM,-5%
same,growth inhibition,[14]; at 33.0 µM,0%
same,growth inhibition,[14]; at 100.0 µM,47%
same,growth inhibition,[15]; [17],-133%
same,growth inhibition,[15]; [18],78% (active)
same,growth inhibition,[15]; at 50.0 µM,46.1%
same,growth inhibition,[16]; at 1.2 µM,-2%
same,growth inhibition,[16]; at 3.7 µM,0%
same,growth inhibition,[16]; at 11.0 µM,2%
same,growth inhibition,[16]; at 33.0 µM,7%
same,growth inhibition,[16]; at 100.0 µM,60%
